We go through six compounds from PubChem BioAssay.

The nature of test [1]: HepG2 liver cancer cell viability effects, profiling panel, resazurin fluorescence, 24 h, PK04 Diversity Set (AID 1172). The settings on record: higher = more signal. On the technique in general: Resazurin is reduced to fluorescent resorufin, in cell work by metabolically active cells.
The nature of test [2]: basal S. cerevisiae growth modulation, no modifier, primary screen, OD600, strain BY4716, 24 h, basal condition (AID 1173). The settings on record: OD600, 24 h, higher = more signal, called active from +8 up or from −8 down.
Test [3] can be described thus: MM1S myeloma cell viability, profiling panel, resazurin fluorescence, basal, 24 h, PK04 Diversity Set (AID 1174).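 Further: MM1S multiple myeloma cell line.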 The settings on record: higher = more signal, called active from +8 up or from −8 down.
The target of test [4] is Dihydroorotate dehydrogenase (quinone), mitochondrial (Plasmodium falciparum (isolate 3D7)) (UniProt Q08210). The experiment in a line: PfDHODH enzyme inhibitors, primary screen, biochemical, C-terminal His tag, absorbance 600 nm (AID 1175).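 Further: recombinant parasite enzyme with a five histidine tag at its C terminus.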 To be noted: DCIP absorbance 600 nm, higher = more signal, called active from +8 up or from −8 down.
The nature of test [5]: P. aeruginosa biofilm formation inhibitors, primary screen, strain PAO1, LB-PBS medium, absorbance 600 nm (AID 1176). The settings on record: P. aeruginosa PAO1 growth/biofilm, A600, 12 h; higher = more signal.
Test [6] can be described thus: S. cerevisiae RM11-1a growth modifiers, primary screen, strain RM11-1a, OD600, basal, 24 h (AID 1177).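 Further: cultures grown under basal conditions with no added stressor.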 The settings on record: OD600, 24 h, higher = more signal, called active from +8 up or from −8 down.
Test [7] in a line: E. coli acrAB mutant growth effects, primary screen, E. coli filamentation inducers, strain DRC39, OD650, 24 h (AID 1178).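 Further: growth measured as culture turbidity by optical density at 650 nm.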 The settings on record: higher = more signal, called active from +8 up or from −8 down.
Test [8] in a line: E. coli acrAB mutant growth effects, primary screen, E. coli filamentation inducers, strain DRC39, OD650, 48 h (AID 1179).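 Further: screen aims at cell division blockers that make cells filament.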 To be noted: E. coli DRC39 delta-acrAB growth, higher = more signal, called active from +8 up or from −8 down.
Test [9] can be described thus: RPMI8226 myeloma cell viability, profiling panel, resazurin fluorescence, basal, 24 h, PK04 Diversity Set (AID 1180).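 Further: RPMI8826 multiple myeloma cell line at 5000 cells per well.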 To be noted: higher = more signal.
In test [10] the target is E3 ubiquitin-protein ligase XIAP (Homo sapiens) (UniProt P98170). The experiment in a line: XIAP binders, primary screen, biophysical, small-molecule microarray, fluorescence 635 nm (AID 1181).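 Further: score merges 667 nm emission and signal to noise over triplicate slides.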 The settings on record: small-molecule microarray binding, higher = more signal.
Test [11] has as its system XIP peptide (Xip251-270) binding. As to the kind of experiment: small-molecule binders of XIP peptide, primary screen, biochemical, small-molecule microarray, fluorescence 635/667 nm, 0.1 µg/mL protein (AID 1182). The settings on record: fluorescent protein binding, 635 nm, higher = more signal, called active from +8 up or from −8 down.
The next test relates to XIP peptide (Xip251-270). As to the kind of experiment: small-molecule binders of XIP peptide, primary screen, biochemical, small-molecule microarray, fluorescence 635/667 nm, 0.5 µg/mL protein (AID 1183). To be noted: small-molecule microarray binding, fluorescence 635 nm; higher = more signal.
Test [12] in a line: Plasmodium falciparum growth inhibition, primary screen, strain 3D7, DAPI fluorescence, 100 nL (AID 1184).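 Further: parasites grown inside human red blood cells in medium with human serum.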 To be noted: P. falciparum 3D7 growth, 3 d, higher = more signal.
In test [13] the target is Homeobox protein Hox-A13 (Mus musculus) (UniProt Q62424). The experiment in a line: inhibitors of HoxA13-DNA binding, primary screen, biochemical, fluorescence polarization, labeled oligonucleotide (AID 1185). To be noted: 15 min, higher = more signal, called active from +8 up or from −8 down. On the technique in general: Polarisation of emitted light reports the rotation of a fluorescent probe.

Test [14] can be described thus: inhibitors of hydroxyurea-induced Chk1 phosphorylation, primary screen, imaging, HeLa, phospho-Chk1 antibody, percent positive cells (AID 1186). The settings on record: hydroxyurea-induced phospho-Chk1 immunofluorescence imaging, higher = more signal.
Test [15] can be described thus: inhibitors of hydroxyurea-induced Chk1 phosphorylation, primary screen, imaging, HeLa, phospho-Chk1 nuclear intensity (AID 1187). The settings on record: hydroxyurea-induced phospho-Chk1 immunofluorescence imaging, higher = more signal.

Each structure is given as a SMILES string. Activity calls are given as the source filed them. Unless noted, how the calls were made is not given here.

Chain of Dihydroorotate dehydrogenase (quinone), mitochondrial (Plasmodium falciparum (isolate 3D7)) (Q08210 whole entry, looked up): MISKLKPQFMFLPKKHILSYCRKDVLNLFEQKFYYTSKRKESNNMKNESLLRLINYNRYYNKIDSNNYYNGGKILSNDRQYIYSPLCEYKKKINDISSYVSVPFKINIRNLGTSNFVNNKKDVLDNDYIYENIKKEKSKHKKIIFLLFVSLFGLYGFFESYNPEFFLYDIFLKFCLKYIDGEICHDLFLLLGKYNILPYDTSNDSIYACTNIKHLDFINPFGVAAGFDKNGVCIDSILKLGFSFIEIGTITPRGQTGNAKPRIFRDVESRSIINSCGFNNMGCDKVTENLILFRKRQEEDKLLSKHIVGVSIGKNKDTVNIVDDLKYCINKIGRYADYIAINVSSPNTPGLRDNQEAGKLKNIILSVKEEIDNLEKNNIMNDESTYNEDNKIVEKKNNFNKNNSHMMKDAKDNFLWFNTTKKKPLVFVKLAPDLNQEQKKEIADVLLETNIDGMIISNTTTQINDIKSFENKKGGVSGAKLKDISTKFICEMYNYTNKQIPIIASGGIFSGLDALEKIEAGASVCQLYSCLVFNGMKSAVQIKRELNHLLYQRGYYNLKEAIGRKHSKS
Chain of Homeobox protein Hox-A13 (Mus musculus) (Q62424 whole entry, looked up): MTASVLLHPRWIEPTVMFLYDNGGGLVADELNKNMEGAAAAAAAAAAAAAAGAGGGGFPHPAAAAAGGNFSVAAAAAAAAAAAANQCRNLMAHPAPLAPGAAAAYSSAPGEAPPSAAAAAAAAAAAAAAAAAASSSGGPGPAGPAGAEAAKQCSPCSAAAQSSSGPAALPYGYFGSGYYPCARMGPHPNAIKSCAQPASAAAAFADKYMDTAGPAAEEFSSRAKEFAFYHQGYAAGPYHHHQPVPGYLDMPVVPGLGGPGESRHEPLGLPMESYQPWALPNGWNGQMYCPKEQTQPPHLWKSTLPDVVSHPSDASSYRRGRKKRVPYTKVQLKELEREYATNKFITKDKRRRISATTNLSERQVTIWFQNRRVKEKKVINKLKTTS
Chain of E3 ubiquitin-protein ligase XIAP (Homo sapiens) (P98170 whole entry, looked up): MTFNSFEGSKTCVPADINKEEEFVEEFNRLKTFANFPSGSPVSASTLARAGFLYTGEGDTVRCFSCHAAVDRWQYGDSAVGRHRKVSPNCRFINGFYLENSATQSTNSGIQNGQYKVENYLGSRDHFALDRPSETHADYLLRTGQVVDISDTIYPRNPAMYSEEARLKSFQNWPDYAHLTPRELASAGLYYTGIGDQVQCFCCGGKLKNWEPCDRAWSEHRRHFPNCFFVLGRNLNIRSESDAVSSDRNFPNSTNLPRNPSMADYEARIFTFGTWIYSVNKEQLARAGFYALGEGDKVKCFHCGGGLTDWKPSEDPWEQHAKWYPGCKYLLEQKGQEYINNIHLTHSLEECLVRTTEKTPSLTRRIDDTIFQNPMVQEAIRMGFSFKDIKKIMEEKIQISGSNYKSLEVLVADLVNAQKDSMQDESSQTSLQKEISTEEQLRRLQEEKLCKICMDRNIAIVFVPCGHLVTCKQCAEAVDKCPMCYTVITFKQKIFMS

As to `CCCC=C(CCC)[C@@H](NC(=O)c1ccc(C(F)(F)F)cc1)c1ccc(C(F)(F)F)cc1`, the z-score in test [1] is 0.706; in [2], 2.01 (inactive); in test [3], 0.126 (inactive); in test [5] it was 0.219 (inactive); in test [6], 2.66 (inactive); in [7], -0.101 (inactive). For the same compound, the z-score in test [8] is 0.0205 (inactive); in [9], -1.9; in [12], -0.702; in test [13], -3.88 (inactive); in test [14] it was -0.136 (inactive); in test [15], -0.377 (inactive). Further, the composite z-score in test [4] is 0.256 (inactive); in [10] it was 1.11; in test [11] it was 0.237 (inactive); in the test with XIP peptide (Xip251-270), 0.541.
For the compound `COc1ccc(C(O)C2C=CC3C(=O)N(c4ccccc4)C(=O)C3N2Nc2ccc(C#N)cc2)cc1OCc1ccccc1` (stereo unspecified), the z-score in test [1] was -1.74; in test [2], 0.0151 (inactive); in [3] it was -0.829 (inactive); in test [5], 1.45 (inactive); in test [6], -0.396 (inactive); in test [7], -0.933 (inactive). Moreover, the z-score was -0.0725 (inactive) in test [8]; -0.756 in test [9]; -0.474 in test [12]; 0.712 (inactive) in test [13]; -0.405 (inactive) in [14]; -0.669 (inactive) in test [15]. Moreover, the composite z-score in test [4] is 0.94 (inactive); in [10], 0.44; in test [11], 0.496 (inactive); with XIP peptide (Xip251-270), 0.556.
Take `CCCN1C(=O)[C@]2(CCC(=O)OC(C)(C)C)N=C(c3ccc(OCCCO)cc3)O[C@@H]2c2ccccc21`: the z-score was -0.154 in test [1]; -0.836 (inactive) in test [2]; -2.08 (inactive) in test [3]; 3.33 (inactive) in test [5]; 0.654 (inactive) in test [6]; 1.08 (inactive) in [7]. Besides, the z-score in test [8] was 0.0565 (inactive); in [9], -2.7; in test [12] it was -2.33; in test [13] it was -3.37 (inactive); in [14], -0.292 (inactive); in [15], -0.312 (inactive). Further, the composite z-score in [4] was 0.023 (inactive); in test [10], 0.118; in [11] it was 0.55 (inactive); in the test with XIP peptide (Xip251-270), 0.601.
Turning to `CC1=C([C@H](O)CCc2ccccc2)[C@H](CO)n2c(=O)n(-c3ccccc3)c(=O)n2C1`, the z-score in test [1] was 0.331; in [2] it was -2.79 (inactive); in test [3], 0.199 (inactive); in [5] it was 0.589 (inactive); in test [6] it was -1.97 (inactive); in [7], 1.19 (inactive). In addition, the z-score in test [8] is 1.35 (inactive); in test [9], 0.12; in test [12], 0.0483; in test [13], -2.24 (inactive); in [14] it was -0.773 (inactive); in [15], -0.906 (inactive). The composite z-score was -1.34 (inactive) in test [4], -0.237 in [10], -0.611 (inactive) in test [11] and 0.754 in the test on XIP peptide (Xip251-270).
As for `COc1cc(C(O)C2C=CC3C(=O)N(c4ccccc4)C(=O)C3N2Nc2ccccc2)cc(OC)c1OC` (stereo unspecified), the z-score was -0.945 in test [1]; -7.58 (inactive) in test [2]; -0.191 (inactive) in [3]; 1.11 (inactive) in test [5]; 0.499 (inactive) in test [6]; -0.393 (inactive) in test [7]. Further, the z-score is -0.433 (inactive) in [8]; -0.977 in [9]; 0.808 in [12]; -3.96 (inactive) in test [13]; -0.153 (inactive) in test [14]; -0.522 (inactive) in [15]. Moreover, the composite z-score is 0.484 (inactive) in [4], 0.0845 in [10], 1.1 (inactive) in [11] and 0.746 with XIP peptide (Xip251-270).
Consider `O=C(NCCN1CCOCC1)[C@@H]1c2ccccc2C(=O)N(Cc2ccc(OC(F)(F)F)cc2)[C@H]1c1ccc(CO)cc1`, for which the z-score is -0.129 in test [1]; -0.559 (inactive) in [2]; 0.0245 (inactive) in test [3]; 0.925 (inactive) in [5]; -0.449 (inactive) in [6]; 0.248 (inactive) in [7]. Besides, the z-score in [8] was -0.322 (inactive); in [9] it was 0.546; in [12], -1.05; in test [13], -4.13 (inactive); in test [14], 0.0777 (inactive); in [15] it was -0.117 (inactive). For the same compound, the composite z-score is -0.0449 (inactive) in test [4], 0.0151 in test [10], 0.441 (inactive) in test [11] and -0.103 with XIP peptide (Xip251-270).
